Bioassay records: PubChem, National Center for Advancing Translational Sciences (NCATS)
SMN2 splice enh: enhancers of SMN2 splice variant expression; 2.8% of 210,000 active; HEK293 SMN2-luciferase splicing reporter, luminescence, 30-36 h; Potency, µM (top dose mostly 46.1 µM), inactives show at the highest dose activity change, positive = activation, usual class: activators; note: % of control where 0% means no effect; nearly all actives have a fitted effect of over 55% in size
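qHTS luciferase splicing reporter: luminescence rises when SMN2 exon 7 is included in transfected HEK293 cells. Compound exposure lasted 30-36 h at 37C, with 4.5 mM final sodium butyrate as control, followed by a ONE-Glo read.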
FLuc counter: counter-screen for miR-21 project: firefly luciferase inhibitors or activators; purified FLuc, Km substrates, luminescence inhibition; Potency, µM (series often up to 57.5 µM), for inactives: at the top dose activity change, negative = inhibition, most hits filed as inhibitors; 6.9% of 360,000 active; AID 588342;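 note: plate controls were vehicle for no effect and reference inhibitor for full effect; nearly all actives have a fitted effect of over 55% in size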
Target sequence (P08659 whole entry, looked up): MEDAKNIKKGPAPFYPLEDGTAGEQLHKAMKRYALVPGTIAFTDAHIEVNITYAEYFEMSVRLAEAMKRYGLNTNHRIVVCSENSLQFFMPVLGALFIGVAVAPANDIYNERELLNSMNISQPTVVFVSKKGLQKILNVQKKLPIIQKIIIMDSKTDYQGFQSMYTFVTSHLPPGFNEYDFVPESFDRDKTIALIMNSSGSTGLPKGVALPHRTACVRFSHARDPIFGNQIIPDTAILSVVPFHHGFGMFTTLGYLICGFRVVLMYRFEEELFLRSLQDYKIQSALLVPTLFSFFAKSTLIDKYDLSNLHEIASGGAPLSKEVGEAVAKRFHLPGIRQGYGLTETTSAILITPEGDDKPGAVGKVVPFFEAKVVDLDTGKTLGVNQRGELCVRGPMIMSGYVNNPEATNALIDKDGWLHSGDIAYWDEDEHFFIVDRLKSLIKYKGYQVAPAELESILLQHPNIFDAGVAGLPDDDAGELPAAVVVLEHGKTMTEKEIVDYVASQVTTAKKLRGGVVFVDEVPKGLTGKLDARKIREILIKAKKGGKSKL
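Purified P. pyralis luciferase, 10 nM final, with Km-level 10 uM D-luciferin and 10 uM ATP in 50 mM Tris acetate pH 7.5, 10 mM Mg acetate, 0.01% Tween-20, 0.05% BSA; 6-point qHTS titration about 60 µM downward; luminescence read.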
NPC1 promoter act: activators of NPC1 promoter; Huh7 NPC1 promoter luciferase reporter, 24 h; 2.4% of 320,000 active; Potency, µM (highest dose often 9.22 µM), for the others: at the highest dose activation, hits mostly activators; note: % of control where 0% means no effect; nearly all actives have a fitted effect of over 60% in size
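Huh7 cells stably carrying NPC1 promoter–luciferase, plated in Opti-MEM with 10% FBS for 2 h, were exposed to compound in DMSO for 24 h at 37 °C; luciferase reagent was added for 10 min and luminescence read.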
ELG1 genotoxic: genotoxicity induction in ELG1-luciferase HEK293T cells | HEK293T ELG1-luciferase reporter, luminescence, 16 h | AID 504466 | Potency, µM (series often up to 46 µM), for inactives: at the top dose activity change, positive = activation, usual class: activators | 1.3% of 330,000 active; note: % of control where 0% means no effect; nearly all actives have a fitted effect of over 60% in size
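After overnight (16 hr) compound treatment at 37 °C, ELG1-luciferase HEK293T cells were lysed with ONE-Glo; luminescence quantified 30 min later at room temperature.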
Rab9 prom act: Rab9 promoter activation | 2.8% of 320,000 active | AID 485297 | Potency, µM (doses to about 9.22 µM), without a hit: at the top dose activation, negative = inhibition, hits mostly activators | Huh7 Rab9 promoter-luciferase reporter, luminescence, 24 h; note: % of control where 0% means no effect; nearly all actives have a fitted effect of over 60% in size
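Promoter activation is measured as luciferase luminescence in Huh7 cells stably transfected with a Rab9 promoter–luciferase construct, following 24 h compound exposure at 37 °C and 10 min reagent incubation at ambient temperature.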
The depositor's hits bear a star; ? = inconclusive; nt = no result given; [ ] = dose if it differs, or a comment. A selection: hits, their analogues and other compounds. The true share with any hit is near 7.4%. Calls come from the whole dose curve; as a rule, active = well fitted curve in the direction sought with a large enough effect; inconclusive = small, poorly fitted or top-dose-only effect, or another doubt; inactive = no such curve, though single readings can be large; an effect the other way counts as inactive or inconclusive. Potency is the fitted concentration of half-maximal effect.

SMILES	SMN2 splice enh	FLuc counter	NPC1 promoter act	ELG1 genotoxic	Rab9 prom act
Cc1ccn2c(Nc3ccc4c(c3)OCCO4)c(-c3cccs3)nc2c1	-2%	9.5µM*	nt	nt	nt
Cc1cccc(NC(=O)c2cc3c(=O)n(Cc4ccco4)ccc3nc2C)c1	nt	-8%	nt	nt	nt
COc1ccc(NC(=O)CN(C)C(=O)c2cc3c(s2)CCC(C)C3)cc1 (stereo unspecified)	nt	15µM*	-4%	10%	4%
CCCCNC(=O)CSc1nc(N)c(C(=O)Nc2ccc(OC)cc2)s1	nt	17µM*	26%	10%	28%
O=c1ccn([C@@H]2O[C@H](COP(=O)(O)O)[C@@H](O)[C@H]2O)c(=O)[nH]1	-4%	nt	nt	nt	nt
COc1ccccc1NC(=O)c1c(C)cc(C)nc1SCC(=O)c1ccc(Cl)cc1	nt	-8%	nt	nt	nt
COc1cc(Cl)ccc1OCc1cc(C(=O)N(C)C2CCOC2)no1 (stereo unspecified)	nt	?	?	?	27%
CCC(CC)c1nnc(NC(=O)c2cccnc2SC)s1	10%	-19%	-1%	0%	-3%
O=C(Nc1nc(SCc2ccc(F)cc2)ns1)c1ccco1	18µM*	21µM*	13%	13%	20%
CCSc1nnc(NC(=O)c2ccc(C)o2)s1	16µM*	17µM*	?	18µM*	?
CC(NC(=O)c1cc2ccccc2o1)c1ccccc1 (stereo unspecified)	nt	-10%	0%	-3%	-12%
CCCn1c(C)cc(/C=C(\C#N)C(=O)OCC(=O)Nc2cccc(S(N)(=O)=O)c2)c1C	nt	3.8µM*	14%	5%	25%
O=C(/C=C/Nc1ccccc1F)c1ccc(Br)cc1	5µM*	0.48µM*	0.56µM*	1µM*	0.79µM*
Cc1cc(C)c(Cn2c(C(O)c3ccccc3)nc3ccccc32)c(C)c1 (stereo unspecified)	23%	4%	nt	nt	nt
Cc1cc(O)c(C(c2ccc(F)cc2)N2CCCCC2)c(=O)n1Cc1ccco1 (stereo unspecified)	nt	-17%	nt	nt	nt
CCNc1ncc2nc(-c3ccccc3)c(=O)n(Cc3ccc(F)cc3)c2n1	-9%	nt	nt	nt	nt
CN(C)c1ncnc2sc(-c3ccccc3)cc12	nt	15µM*	3%	15%	7%
CNC(=S)N/N=C/c1ccc(-c2ccc(C(=O)O)cc2)o1	nt	17µM*	?	?	30%
CN(C)/C=C1\N=C(c2ccc(Cl)cc2Cl)OC1=O	-32%	?	1.1µM*	9.2µM*	0.63µM*
S=c1[nH]c(-c2ccccc2)cn1/N=C/c1ccccc1Br	5%	13µM*	29%	-4%	25%
Cc1ccc(C(=O)COC(=O)c2cc(-c3cccs3)nc3ccccc23)cc1	-2%	2.4µM*	nt	nt	nt
NC(=S)N/N=C/c1c[nH]c2ccc(OCc3ccccc3)cc12	nt	21µM*	-2%	-7%	0%
CCOc1ccc2nc(NC(=O)CSC3=NCCS3)sc2c1	6%	15µM*	?	?	?
COc1ccccc1N1CCN(c2nc(-c3ccccc3)cc(C(F)(F)F)n2)CC1	-12%	0%	-1%	-4%	0%
Cc1cc(C(=O)COC(=O)c2ccccc2NCCO)c(C)n1CC1CCCO1 (stereo unspecified)	nt	1.5µM*	?	?	?
SMILES	SMN2 splice enh	FLuc counter	NPC1 promoter act	ELG1 genotoxic	Rab9 prom act
CC(=O)N1CCC2(CC1)CN(C(=O)Nc1cccc(C#N)c1)C2	-6%	nt	nt	nt	nt
COc1ccc(/C=C/c2cc(C(F)(F)F)on2)cc1	nt	6µM*	12%	13%	0%
CC(C)C[C@@H](CC(=O)N[C@@H](CCC(=O)O)CC(=O)O)NC(=O)[C@@H]1CCCC[C@H]1NC(=O)C[C@H](CCCN)NC(=O)C[C@H](CO)NC(=O)[C@@H]1CNCC[C@H]1N	1%	nt	nt	nt	nt
CN[C@H](CC(C)C)C(=O)N[C@H]1C(=O)N[C@@H](CC(N)=O)C(=O)N[C@@H]2C(=O)N[C@H]3C(=O)N[C@H](C(=O)N[C@H](C(=O)O)c4cc(O)cc(O)c4-c4cc3ccc4O)[C@H](O)c3ccc(c(Cl)c3)Oc3cc2cc(c3O[C@@H]2O[C@H](CO)[C@@H](O)[C@H](O)[C@@H]2O[C@H]2C[C@](C)(N)[C@H](O)[C@H](C)O2)Oc2ccc(cc2Cl)[C@H]1O	nt	nt	3%[46.1 µM]	nt	-6%[46.1 µM]
Cc1nc2cc(Nc3nnc(-c4ccccc4)c4ccccc34)ccc2n1C	nt	0.67µM*	3.5µM*	?	?
Cc1[nH]c2ccccc2c1/C=N/NC(=O)c1ccc(N)cc1	nt	12µM*	-5%	7%	1%
CCn1c(-c2ccccn2)nc2cc(S(=O)(=O)N(C)C)ccc21	nt	21µM*	18%	8%	27%
